Eight molecules from PubChem BioAssay (Tox21) can be followed below.

Unmarked numbers belong to inactive results. Inconclusive results are not listed. Active and inactive are the calls of the source. Unless noted, the call rests on the fitted dose curve; in most records, active means well fitted curve in the direction sought with a large enough effect in the repeat runs; inconclusive means weak or mixed curves; inactive means no such curve, though single readings can be large; an effect the other way counts as inactive or inconclusive.

Test [1] is described as follows: qHTS assay to identify small molecule agonists of the estrogen receptor alpha (ER-alpha) signaling pathway in the presence of an antagonist - cell viability counter screen (AID 1259386).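 Further: series mostly up to about 92 µM; cells exposed to compounds for 22 h at 37 °C before the viability read; nearly all actives have a fitted effect of over 30% in size.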 A digest of the protocol: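 Cells are starved of estrogens for 5 days in charcoal-stripped serum, seeded for 24hr and co-treated with ICI-182,780 (10.0nM final) and test compounds. After 22hr at 37C, viability is read as CellTiter-Fluor fluorescence.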

Test [2] concerns the target Progesterone receptor (Homo sapiens) (UniProt P06401). The test is described as follows: qHTS assay to identify small molecule agonists of the progesterone receptor (PR) signaling pathway (AID 1346784; calls by dose curve; further: nearly all actives have a fitted effect of over 30% in size). A digest of the protocol: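 Using charcoal-stripped serum (2%) to limit endogenous steroids, PR-UAS-bla HEK 293T cells received compounds for 16 hr at 37C after 6 hr plating; beta-lactamase FRET fluorescence was recorded following 2 hr substrate loading at room temperature.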
(In general: In qHTS, concentration-response curves come from the screen itself.)

The target is the same in test [3]. The test is described as follows: qHTS assay to identify small molecule antagonists of the progesterone receptor (PR) signaling pathway (AID 1346795; active means well fitted inhibition curve with a large enough effect in the signal ratio in the repeat runs, not every such curve was filed as active; the % refers to the signal ratio; further: potency means the concentration at half of the fitted maximal effect). The gist of the method:
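Inhibition of R5020-induced (1 nM final) beta-lactamase reporter signal in PR-UAS-bla HEK293T cells was scored by FRET fluorescence after overnight (16 hr) compound treatment.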

Test [4] in a line: qHTS assay to identify small molecule antagonists of the progesterone receptor (PR) signaling pathway - cell viability counter screen (AID 1346798). Further: series mostly up to about 92 µM; nearly all actives have a fitted effect of over 50% in size. The gist of the method: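 ATP content as viability readout: CellTiter-Glo luminescence, 30 min room temperature, in PR-UAS-bla HEK293T cells after 16 hr compound/R5020 treatment at 37C and 5% CO2.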
Test [5] in a line: qHTS assay to identify small molecule agonists of the progesterone receptor (PR) signaling pathway - cell viability counter screen (AID 1346799; calls by dose curve; further: nearly all actives have a fitted effect of over 45% in size). A digest of the protocol: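 Cytotoxicity in PR-bla HEK293T cells: 16 h compound, 37C; CellTiter-Glo added post-FRET read; luminescence after 30 min RT.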
The nature of test [6]: qHTS assay to identify small molecule antagonists of the TGF-beta/Smad signaling pathway - cell viability counter screen (AID 1346824). Further: nearly all actives have a fitted effect of over 50% in size. A digest of the protocol:
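Cytotoxicity counter-screen run in the same wells as the beta-lactamase Smad reporter read: CellTiter-Glo luminescence after 30 min at room temperature. HEK 293T SBE-bla cells had 5 hr compound exposure at 37 C with TGF-beta1 (0.25 ng/mL stock).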

A short description of test [7]: qHTS assay to identify small molecule agonists of the TGF-beta/Smad signaling pathway - cell viability counter screen (AID 1346829). Further: top concentration of the series differs between compounds; nearly all actives have a fitted effect of over 45% in size. A digest of the protocol:
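Compound-treated SBE-bla HEK 293T cells (5 hr, 37 C) were assessed for viability with CellTiter-Glo in parallel with the reporter read.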

Test [8] is described as follows: qHTS assay to identify small molecule agonists of the TGF-beta/Smad signaling pathway (AID 1346859; active means well fitted activation curve with a large enough effect in the signal ratio in the repeat runs, not every such curve was filed as active; the % refers to the signal ratio; further: series mostly up to about 77 µM). The gist of the method:
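Stable Smad binding element-beta-lactamase HEK 293T cells; 5 hr compound exposure at 37 C under 5% CO2; 2 hr room-temperature substrate step; fluorescence excited at 405 nm, collected at 460 nm and 530 nm.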

The target in test [9] is Thyrotropin-releasing hormone receptor (Homo sapiens) (UniProt P34981). Description: qHTS assay to identify small molecule antagonists of the thyrotropin-releasing hormone receptor (TRHR) signaling pathway (AID 1346877; active means well fitted inhibition curve with a large enough effect in the repeat runs, not every such curve was filed as active; further: series mostly up to about 51 µM). The gist of the method:
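Cells (TRHR-HEK293) are plated and kept 18 h at 37 °C/5% CO2. A calcium-sensitive dye is added for 2 h, compound follows for 5 min at room temperature, and TRH is then given at 1 nM final.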

The target is the same in test [10]. Description: qHTS assay to identify small molecule agonists of the thyrotropin-releasing hormone receptor (TRHR) signaling pathway (AID 1346891; calls by dose curve;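 further: HEK293 cells expressing TRHR with calcium dye readout; series mostly up to about 58 µM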). A digest of the protocol: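 In 1536-format, 1500 TRHR-Hek293 cells per well grew 18 h, took up calcium dye for 2 h at 37 °C, received compound, and were read kinetically; 15-point titrations, triplicates.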
Test [11] is described as follows: Human pregnane X receptor (PXR) small molecule agonists, qHTS cell viability counter screen (AID 1346977). Further: nearly all actives have a fitted effect of over 50% in size. A digest of the protocol: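 Readout is CellTiter-Fluor fluorescence from PXR-Luc HepG2 cells. Plated cells rested 5hr, then were treated with compounds for 24hr at 37C and 5% CO2, with reagent present during the last hour.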
Test [12] is described as follows: Caspase-3/7 induction in HepG2 cells by small molecules, qHTS assay (AID 1346978). Further: nearly all actives have a fitted effect of over 15% in size. The gist of the method:
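Caspase-3/7 induction was measured by Caspase-Glo 3/7 luminescence (30 min, room temperature) after a 17 hr compound exposure of wild-type HepG2 cells seeded at 2,000 per well and pre-incubated 5 hr.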

The nature of test [13]: Caspase-3/7 induction in CHO-K1 cells by small molecules, qHTS cell viability counter screen (AID 1346979). Further: nearly all actives have a fitted effect of over 35% in size. Further: potency means the concentration at half of the fitted maximal effect. The gist of the method:
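To flag cytotoxic compounds, treated CHO-K1 wild-type cells were given CellTiter-Fluor at 16hr and read fluorescently after 1hr at 37C; the caspase-3/7 luminescence was measured in these same wells.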

Test [14] in a line: Caspase-3/7 induction in CHO-K1 cells by small molecules, qHTS assay (AID 1346980). Further: nearly all actives have a fitted effect of over 15% in size. A digest of the protocol: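 Luminescent Caspase-Glo 3/7 read (30min, room temperature) quantified apoptosis induction. Cells were wild-type CHO-K1, treated with compound for 17hr at 37 C and 5% CO2.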
Test [15] in a line: Caspase-3/7 induction in HepG2 cells by small molecules, qHTS cell viability counter screen (AID 1346981). Further: series mostly up to about 92 µM; nearly all actives have a fitted effect of over 30% in size. The gist of the method:
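Steps: seed 2,000 HepG2 cells per well; incubate 5 hr at 37 C; pin-add compounds in DMSO; incubate 16 hr; add CellTiter-Fluor; after 1 hr at 37 C and 5% CO2, read fluorescence.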

Test [16] deals with Nuclear receptor subfamily 1 group I member 2 (Homo sapiens) (UniProt O75469). Description: Human pregnane X receptor (PXR) small molecule agonists, qHTS assay (AID 1346982). Further: nearly all actives have a fitted effect of over 35% in size. Further: potency means the concentration at half of the fitted maximal effect. The gist of the method:
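Agonist mode qHTS: PXR-Luc HepG2 cells plated 5 hr before DMSO-dissolved compounds were pinned in, cultured 24 hr at 37 C, 5% CO2; ONE-Glo luminescence readout.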

Test [17] addresses Cytochrome P450 2D6 (Homo sapiens) (UniProt P10635). Description: Cytochrome P450 Family 2 Subfamily D Member 6 (CYP2D6) small molecule antagonists: luciferase reporter qHTS assay (AID 1671196). Further: nearly all actives have a fitted effect of over 50% in size. Further: potency means the concentration at half of the fitted maximal effect. The gist of the method: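 P450-Glo format: CYP2D6 converts a proluciferin substrate to luciferin in an NADPH-driven reaction lasting 1 h at room temperature. Light output, proportional to CYP2D6 activity, reflects interference by test chemicals.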
For orientation: Reporter assays use an easily measured gene product as a stand-in for the process of interest.

Test [18] concerns the target Nuclear receptor subfamily 1 group I member 2 (Rattus norvegicus) (UniProt Q9R1A7). Description: Rat pregnane X receptor (rPXR) activation by small molecules, qHTS assay (AID 1346983). Further: nearly all actives have a fitted effect of over 20% in size. Further: potency means the concentration at half of the fitted maximal effect. The settings on record: rPXR luciferase reporter cells, One-Glo luminescence, 24 h; max activation: active compounds read high. A digest of the protocol:
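Luminescent readout (One-Glo luciferase, 30 min room temperature) followed 24 hr compound treatment at 37 C of rPXR cells plated 2,000 per well and preincubated 5hr; qHTS format with compounds delivered in DMSO.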

Test [19] has as its target Nuclear receptor subfamily 1 group I member 2 (Homo sapiens) (UniProt O75469). Description: CYP3A4 induction through human pregnane X receptor (PXR) by small molecules, qHTS assay (AID 1346984). Further: nearly all actives have a fitted effect of over 40% in size. The gist of the method: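 Steps: seed DPX-2 cells, 5 hr at 37C; pin-transfer compounds; 24 hr at 37C; add Luciferin-IPA (3uM final), 3 hr at 37C; add One-Glo, 30 min RT; read luminescence.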

Test [20] has the same target. Description: Human pregnane X receptor (PXR) activation by small molecules, qHTS assay (AID 1346985). Further: nearly all actives have a fitted effect of over 40% in size. A digest of the protocol:
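DPX-2 cells (HepG2 co-transfected with a PXR response element and a CYP3A4-promoter luciferase construct) were seeded at 2,000 per well, rested 5 hr at 37C, then exposed to DMSO-dissolved compounds for 24 hr. Activation was read as luciferase luminescence.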
On the % scale 0 is the no-effect control and ±100 the full control effect.

Sequence of Thyrotropin-releasing hormone receptor (Homo sapiens) (P34981 whole entry, looked up): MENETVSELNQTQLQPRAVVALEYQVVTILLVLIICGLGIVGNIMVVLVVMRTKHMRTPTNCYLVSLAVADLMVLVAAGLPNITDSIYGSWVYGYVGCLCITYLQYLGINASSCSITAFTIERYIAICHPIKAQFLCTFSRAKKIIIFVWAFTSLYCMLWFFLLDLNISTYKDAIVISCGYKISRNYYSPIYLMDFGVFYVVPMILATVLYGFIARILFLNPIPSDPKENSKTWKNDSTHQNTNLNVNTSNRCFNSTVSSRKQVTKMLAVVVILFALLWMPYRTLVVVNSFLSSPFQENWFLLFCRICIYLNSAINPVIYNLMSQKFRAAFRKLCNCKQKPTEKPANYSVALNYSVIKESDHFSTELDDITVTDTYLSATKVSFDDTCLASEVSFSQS
Sequence of Cytochrome P450 2D6 (Homo sapiens) (P10635 whole entry, looked up): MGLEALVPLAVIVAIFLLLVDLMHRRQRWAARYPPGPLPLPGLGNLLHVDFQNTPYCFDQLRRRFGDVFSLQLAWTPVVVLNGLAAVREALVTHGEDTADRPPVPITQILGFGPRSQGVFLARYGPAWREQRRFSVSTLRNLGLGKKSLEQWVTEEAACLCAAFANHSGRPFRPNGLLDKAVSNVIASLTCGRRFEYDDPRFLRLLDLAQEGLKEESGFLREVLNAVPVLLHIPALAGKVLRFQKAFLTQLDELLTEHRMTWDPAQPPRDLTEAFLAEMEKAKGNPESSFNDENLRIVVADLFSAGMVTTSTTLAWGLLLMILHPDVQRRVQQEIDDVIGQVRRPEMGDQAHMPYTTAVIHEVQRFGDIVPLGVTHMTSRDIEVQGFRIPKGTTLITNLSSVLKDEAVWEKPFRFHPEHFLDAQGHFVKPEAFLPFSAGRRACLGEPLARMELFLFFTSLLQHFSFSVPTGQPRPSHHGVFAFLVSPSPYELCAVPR
Sequence of Progesterone receptor (Homo sapiens) (P06401 whole entry, looked up): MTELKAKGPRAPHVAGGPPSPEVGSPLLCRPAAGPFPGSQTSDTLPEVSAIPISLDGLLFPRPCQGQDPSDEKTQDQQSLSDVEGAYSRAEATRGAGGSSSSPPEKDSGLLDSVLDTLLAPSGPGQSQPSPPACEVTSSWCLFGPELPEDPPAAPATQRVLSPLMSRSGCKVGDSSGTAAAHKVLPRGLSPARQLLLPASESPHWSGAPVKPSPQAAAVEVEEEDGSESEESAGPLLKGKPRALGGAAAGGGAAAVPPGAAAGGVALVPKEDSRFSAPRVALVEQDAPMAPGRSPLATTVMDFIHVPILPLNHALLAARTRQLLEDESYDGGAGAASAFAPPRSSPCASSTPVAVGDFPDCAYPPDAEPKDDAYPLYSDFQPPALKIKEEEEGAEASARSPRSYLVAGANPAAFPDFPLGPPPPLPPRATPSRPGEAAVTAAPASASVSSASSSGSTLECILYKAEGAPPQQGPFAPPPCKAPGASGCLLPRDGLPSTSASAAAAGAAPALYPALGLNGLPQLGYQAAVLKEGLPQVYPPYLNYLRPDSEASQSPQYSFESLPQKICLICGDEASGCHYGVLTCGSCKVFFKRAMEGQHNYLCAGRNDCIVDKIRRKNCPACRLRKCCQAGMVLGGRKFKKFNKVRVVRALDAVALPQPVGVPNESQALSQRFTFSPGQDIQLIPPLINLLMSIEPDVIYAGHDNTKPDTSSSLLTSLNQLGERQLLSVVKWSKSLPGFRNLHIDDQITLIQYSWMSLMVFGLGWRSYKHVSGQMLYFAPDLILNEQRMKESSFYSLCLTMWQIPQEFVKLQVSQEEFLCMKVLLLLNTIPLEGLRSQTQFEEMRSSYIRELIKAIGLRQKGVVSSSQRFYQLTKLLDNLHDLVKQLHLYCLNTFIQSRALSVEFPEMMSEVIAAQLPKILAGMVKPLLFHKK
Sequence of Nuclear receptor subfamily 1 group I member 2 (Homo sapiens) (O75469 whole entry, looked up): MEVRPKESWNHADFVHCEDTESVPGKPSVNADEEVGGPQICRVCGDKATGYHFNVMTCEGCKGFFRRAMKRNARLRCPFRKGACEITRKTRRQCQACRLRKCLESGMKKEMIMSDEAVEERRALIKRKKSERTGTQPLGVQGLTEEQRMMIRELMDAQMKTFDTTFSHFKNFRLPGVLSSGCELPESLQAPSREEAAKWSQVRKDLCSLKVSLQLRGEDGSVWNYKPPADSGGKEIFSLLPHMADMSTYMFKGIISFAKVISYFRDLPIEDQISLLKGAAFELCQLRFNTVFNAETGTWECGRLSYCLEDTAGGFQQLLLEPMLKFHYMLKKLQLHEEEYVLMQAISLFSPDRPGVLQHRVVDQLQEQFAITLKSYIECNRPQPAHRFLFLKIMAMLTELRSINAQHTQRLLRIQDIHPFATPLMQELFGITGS
Sequence of Nuclear receptor subfamily 1 group I member 2 (Rattus norvegicus) (Q9R1A7 whole entry, looked up): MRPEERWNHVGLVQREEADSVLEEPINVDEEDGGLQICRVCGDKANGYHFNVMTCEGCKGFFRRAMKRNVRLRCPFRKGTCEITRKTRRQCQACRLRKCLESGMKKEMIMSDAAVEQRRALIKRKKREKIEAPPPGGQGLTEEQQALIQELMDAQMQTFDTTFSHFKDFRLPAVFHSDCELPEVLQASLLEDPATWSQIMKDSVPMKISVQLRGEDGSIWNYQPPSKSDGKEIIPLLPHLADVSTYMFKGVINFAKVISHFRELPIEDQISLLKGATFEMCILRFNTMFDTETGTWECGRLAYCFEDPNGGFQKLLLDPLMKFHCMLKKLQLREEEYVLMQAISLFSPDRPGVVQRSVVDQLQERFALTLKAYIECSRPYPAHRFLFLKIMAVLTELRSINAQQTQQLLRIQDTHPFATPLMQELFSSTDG

As to `ClC(Cl)(Cl)c1ccc(C(Cl)(Cl)Cl)cc1`, the Potency result in test [1], in test [3], in test [4], in test [5], in test [6] and in test [7] was “inactive” each time. Further, the Potency result in test [10], in test [11], in test [13], in test [14], in test [15] and in [16] was “inactive” each time. Besides, the molecule was classed as inactive in [2], in test [8], in [9] and in test [12].
Consider `N#CCCNCCC#N`, for which the Potency result in test [1], in [3], in [4], in [5], in [6] and in test [7] was “inactive” in each case. The Potency result in [10], in [11], in test [13], in test [14], in test [15] and in test [16] was “inactive” throughout. For the same molecule, the Potency result in test [17] was “inactive”. In addition, the result in [2], in [8] and in test [9] was inactive.
For `CC[C@]12CCCN3CCc4c(n(c5ccccc45)C(=O)C1)[C@@H]32`, the Potency result in [1], in test [4], in test [5], in [6], in test [7] and in [11] was “inactive” in each case. Further, the Potency result in test [14] was “inactive”. Further, the outcome in test [2], in test [8] and in [12] was inactive. The Potency in test [3] was 13.3 µM (active); in test [13], 26.6 µM (active); in test [18] it was 8.91 µM (active); in [17], 0.155 µM (active).
For the molecule `CCCC(=O)OCC`, the Potency result in [1], in test [3], in test [4], in [5], in test [6] and in [7] was “inactive” each time. The Potency entry in [10], in test [11], in test [13], in test [14], in test [16] and in [17] was “inactive” in each case. Moreover, the outcome in test [2], in test [8], in [9] and in [12] was inactive.
Turning to `CCCCCCc1ccc(N)cc1`, the Potency entry in [1], in test [3], in test [4], in [5], in test [6] and in test [7] was “inactive” each time. Besides, the Potency entry in [10], in test [11], in [13] and in test [14] was “inactive” throughout. For the same molecule, the outcome in test [2], in test [8], in [9] and in [12] was inactive. In addition, the Potency in test [16] is 30.6 µM (active).
On to `C1CCC2OC2C1` (stereo not drawn), for which the Potency entry in [1], in test [3], in test [4], in test [5], in [6] and in test [7] was “inactive” throughout. In addition, the Potency entry in test [10], in test [11], in test [13], in test [14], in [15] and in test [16] was “inactive” each time. Besides, in test [17], the Potency result was “inactive”. Also, the molecule was called inactive in test [2], in test [8], in test [9] and in [12].
As for `SC1CCCC1`, the Potency entry in [1], in [3], in test [4], in test [5], in test [6] and in test [7] was “inactive” in each case. Also, the Potency result in test [11], in [13], in [14], in [15], in test [16] and in test [17] was “inactive” throughout. Further, the molecule was called inactive in test [2], in test [8] and in test [12].
On to `CC1(C)[C@H]2CC[C@]1(C)[C@H](O)C2`, for which the Potency result in [1], in test [3], in test [4], in test [5], in test [6] and in [7] was “inactive” throughout. The Potency result in [10], in test [11], in test [13], in [14], in [16] and in [19] was “inactive” each time. For the same molecule, the Potency entry in test [20] and in test [17] was “inactive” throughout. Further, the call in test [2], in [8], in [9] and in [12] was inactive. In test [18], the max activation was -0.529%.
